Source: PubChem BioAssay (Tox21)
Inconclusive results are not listed. A call without a number means that no potency is given here. Activity calls are given as the source filed them. Unless noted, calls come from the whole dose curve.

How the values were obtained:
[1] = Nuclear factor erythroid 2-related factor 2/antioxidant responsive element (Nrf2/ARE) small molecule agonists: qHTS cell viability counter screen in human keratinocytes (AID 1919968; active = well fitted curve in the direction sought with a large enough effect in the repeat runs; an effect the other way counts as inactive or inconclusive; note: nearly all actives have a fitted effect of over 55% in size; note: potency is the fitted concentration of half-maximal effect)
Method in brief: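 Cytotoxicity was multiplexed with the Nrf2/ARE luciferase assay in the same wells. Stably transfected HaCaT keratinocytes were treated with test compounds for 23 h at 37 C. Cell viability was then measured by CellTiter-Fluor fluorescence.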

[2] = Nuclear factor erythroid 2-related factor 2/antioxidant responsive element (Nrf2/ARE) small molecule agonists: luciferase reporter gene qHTS assay in human keratinocytes (AID 1919969); note: nearly all actives have a fitted effect of over 35% in size; note: potency is the fitted concentration of half-maximal effect
[3] = biological target: Gonadotropin-releasing hormone receptor (Homo sapiens) (UniProt P30968); experiment: Human gonadotropin-releasing hormone receptor (GnRHR) small molecule agonists, calcium flux assay in GnRHR-HEK293 cells (AID 1920063); note: nearly all actives have a fitted effect of over 35% in size
Chain of Gonadotropin-releasing hormone receptor (Homo sapiens) (P30968 whole entry, looked up): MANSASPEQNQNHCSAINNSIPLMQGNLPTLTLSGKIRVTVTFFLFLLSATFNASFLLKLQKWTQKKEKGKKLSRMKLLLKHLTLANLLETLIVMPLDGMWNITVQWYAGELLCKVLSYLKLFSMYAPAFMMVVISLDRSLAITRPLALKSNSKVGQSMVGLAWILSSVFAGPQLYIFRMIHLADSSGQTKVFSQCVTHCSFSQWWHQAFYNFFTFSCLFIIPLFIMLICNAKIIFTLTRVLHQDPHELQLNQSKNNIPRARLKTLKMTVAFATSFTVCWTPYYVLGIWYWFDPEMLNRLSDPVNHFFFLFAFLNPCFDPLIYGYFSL
Method in brief: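 Agonist activity was measured as intracellular calcium flux in HEK293 cells engineered to stably express human GnRHR. After dye loading for 1 hour at 37 C, compounds in DMSO were added and fluorescence was followed for 3 minutes.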

[4] = biological target: KiSS-1 receptor (Homo sapiens) (UniProt Q969F8); experiment: Human kisspeptin (KISS1R) small molecule agonists, calcium flux assay in KISS1R-HEK293 cells (AID 1920064; active = well fitted curve in the direction sought with a large enough effect in the repeat runs; an effect the other way counts as inactive or inconclusive)
Chain of KiSS-1 receptor (Homo sapiens) (Q969F8 whole entry, looked up): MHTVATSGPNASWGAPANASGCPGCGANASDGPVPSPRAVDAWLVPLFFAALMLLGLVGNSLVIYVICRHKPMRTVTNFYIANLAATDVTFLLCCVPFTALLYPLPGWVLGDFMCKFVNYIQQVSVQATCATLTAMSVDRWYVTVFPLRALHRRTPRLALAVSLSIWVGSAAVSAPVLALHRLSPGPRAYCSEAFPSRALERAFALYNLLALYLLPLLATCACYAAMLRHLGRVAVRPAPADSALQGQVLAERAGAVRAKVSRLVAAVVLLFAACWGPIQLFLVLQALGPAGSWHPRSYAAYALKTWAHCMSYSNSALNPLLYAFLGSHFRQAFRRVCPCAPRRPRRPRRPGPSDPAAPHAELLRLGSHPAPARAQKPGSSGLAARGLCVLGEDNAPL
Method in brief: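 Agonist activity is monitored as intracellular calcium rise in engineered HEK293 cells carrying human KISS1R. Cells are dye-loaded for 1 h at 37 C before compound addition, and fluorescence is recorded for 3 min.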

[5] = G protein-coupled receptor (GPCR) small molecule agonists, calcium flux assay: HEK293 wild type cell line counter screen (AID 1920065)
Method in brief: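 Seed cells, incubate 18 h (37 C, 5% CO2); add calcium dye, 1 h at 37 C; pin-transfer compounds, ATP control or DMSO; read fluorescence 480/540 nm each second for 3 min.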

[6] = p53 small molecule agonists, cell-based qHTS assay with human liver microsomes (AID 1963577);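 note: p53 response element beta-lactamase reporter cells with liver microsomes plus NADPH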
Method in brief: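 16 h, 37 C exposure of p53RE-bla cells to compounds with human liver microsomes and NADPH (0.5 mg/mL final each); detection via LiveBLAzer mixture, 2 h dark at room temperature.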

[7] = p53 small molecule agonists, cell-based qHTS assay with rat liver microsomes (AID 1963578)
Method in brief: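 With rat liver microsomes and NADPH present (0.5 mg/mL final each), p53RE-bla cells are treated with compound for 16 h at 37 C. LiveBLAzer detection mixture is then applied for 2 h at room temperature in the dark.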

[8] = p53 small molecule agonists, cell-based qHTS assay with human liver microsomes: qHTS cell viability counter screen (AID 1963579); note: nearly all actives have a fitted effect of over 45% in size; note: potency is the fitted concentration of half-maximal effect
Method in brief: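 In this multiplexed counter screen, the reporter plates were subsequently treated with CellTiter-Glo so that cell viability, reflected by luminescence, could be recorded for p53RE-bla cells dosed 16 h with compounds under microsomal activation (HLM and NADPH).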

[9] = p53 small molecule agonists, cell-based qHTS assay with rat liver microsomes: qHTS cell viability counter screen (AID 1963580); note: nearly all actives have a fitted effect of over 45% in size
Method in brief: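 After the beta-lactamase ratio was read, CellTiter-Glo was added to the same wells and luminescence measured at 30 min; cells had been treated 16 h at 37 C with compounds, rat liver microsomes and NADPH (0.5 mg/mL final each).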

[10] = p53 small molecule agonists, cell-based qHTS assay (AID 1963582; active = well fitted activation curve with a large enough effect in the signal ratio in the repeat runs, not every such curve was filed as active; the % refers to the signal ratio)
Method in brief: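 Cells carrying a p53-responsive bla reporter are treated with test compounds for 16 h at 37 C; beta-lactamase activity is then detected with LiveBLAzer B/G FRET substrate after 2 h at room temperature.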

[11] = biological target: 5-hydroxytryptamine receptor 2A (Homo sapiens) (UniProt P28223); experiment: 5-hydroxytryptamine receptor 2A (HTR2A) small molecule antagonists, cell-based qHTS assay (AID 1963586); note: nearly all actives have a fitted effect of over 45% in size
Chain of 5-hydroxytryptamine receptor 2A (Homo sapiens) (P28223 whole entry, looked up): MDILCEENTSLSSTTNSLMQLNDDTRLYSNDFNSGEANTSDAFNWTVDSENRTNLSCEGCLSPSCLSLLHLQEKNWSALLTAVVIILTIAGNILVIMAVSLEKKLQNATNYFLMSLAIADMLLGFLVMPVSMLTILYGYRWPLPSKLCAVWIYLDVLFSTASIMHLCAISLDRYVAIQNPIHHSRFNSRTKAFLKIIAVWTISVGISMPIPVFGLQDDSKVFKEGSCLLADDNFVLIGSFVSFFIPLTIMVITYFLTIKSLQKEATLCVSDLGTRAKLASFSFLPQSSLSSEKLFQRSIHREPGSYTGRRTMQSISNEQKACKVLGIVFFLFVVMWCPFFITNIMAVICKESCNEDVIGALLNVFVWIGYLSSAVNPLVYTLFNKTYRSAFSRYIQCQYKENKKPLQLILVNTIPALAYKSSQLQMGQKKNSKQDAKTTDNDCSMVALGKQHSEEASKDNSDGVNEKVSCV
Method in brief: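 CHO cells stably expressing human HTR2A were plated for 18 h at 37 C, then loaded with calcium dye for 1 h. Compounds were preincubated 5 min at room temperature before DOI (4 nM solution) was added. Kinetic fluorescence was read for 3 min.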

[12] = biological target: 5-hydroxytryptamine receptor 2A (Homo sapiens) (UniProt P28223); experiment: 5-hydroxytryptamine receptor 2A (HTR2A) small molecule agonists, cell-based qHTS assay (AID 1963587); note: nearly all actives have a fitted effect of over 30% in size; note: potency is the fitted concentration of half-maximal effect
Method in brief: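 CHO cells stably expressing human HTR2A, plated 18 h, loaded with calcium dye 1 h at 37 C. Agonist mode: compounds added and intracellular calcium fluorescence recorded kinetically for 2 min at 1 sec intervals.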

[13] = biological target: Muscarinic acetylcholine receptor M1 (Homo sapiens) (UniProt P11229); experiment: Cholinergic receptor muscarinic 1 (CHRM1) small molecule antagonists, cell-based qHTS assay (AID 1963588); note: nearly all actives have a fitted effect of over 40% in size; note: potency is the fitted concentration of half-maximal effect
Chain of Muscarinic acetylcholine receptor M1 (Homo sapiens) (P11229 whole entry, looked up): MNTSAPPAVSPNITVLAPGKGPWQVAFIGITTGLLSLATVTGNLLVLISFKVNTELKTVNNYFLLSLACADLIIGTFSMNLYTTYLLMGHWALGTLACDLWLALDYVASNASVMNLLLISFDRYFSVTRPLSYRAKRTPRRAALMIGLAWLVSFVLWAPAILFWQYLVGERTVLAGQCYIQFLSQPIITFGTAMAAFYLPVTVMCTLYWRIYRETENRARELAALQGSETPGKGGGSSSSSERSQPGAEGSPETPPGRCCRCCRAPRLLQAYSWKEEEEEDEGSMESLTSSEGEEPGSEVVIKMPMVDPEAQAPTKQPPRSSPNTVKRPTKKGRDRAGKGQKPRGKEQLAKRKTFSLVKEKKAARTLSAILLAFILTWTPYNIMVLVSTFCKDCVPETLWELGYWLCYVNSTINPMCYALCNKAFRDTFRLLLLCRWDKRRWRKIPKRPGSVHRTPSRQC
Method in brief: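 Compounds were tested at 15 concentrations in three independent runs. Dye-loaded CHRM1-CHO cells were exposed 5 min at room temperature before stimulation by acetylcholine added at 50nM. Intracellular calcium was read kinetically on FDSS for 3 min.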

[14] = cAMP Responsive Elements (CRE) small molecule agonists, cell-based qHTS assay (AID 1963590)
Method in brief: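 Cells carrying a CRE-driven beta-lactamase reporter (HEK 293T) are seeded, incubated overnight (18 h), and treated with test compounds for 3 h at 37 C; reporter activity is then detected with a FRET substrate after 2 h at room temperature.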

[15] = cAMP Responsive Elements (CRE) small molecule antagonists, cell-based qHTS assay (AID 1963591; active = well fitted inhibition curve with a large enough effect in the signal ratio in the repeat runs, not every such curve was filed as active; the % refers to the signal ratio)
Method in brief: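 Cells (CRE-bla HEK 293T, DMEM with 10% dialyzed FBS and 25 mM HEPES) are seeded and incubated 18 h. Compounds are added with NKH477 agonist at 0.25 uM final for 3 h, then FRET substrate for 2 h.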

[16] = biological target: Beta-2 adrenergic receptor (Homo sapiens) (UniProt P07550); experiment: Adrenergic beta2 receptor (ADRB2) small molecule antagonists, cell-based qHTS assay (AID 1963592); note: series mostly up to about 92 µM; nearly all actives have a fitted effect of over 50% in size
Chain of Beta-2 adrenergic receptor (Homo sapiens) (P07550 whole entry, looked up): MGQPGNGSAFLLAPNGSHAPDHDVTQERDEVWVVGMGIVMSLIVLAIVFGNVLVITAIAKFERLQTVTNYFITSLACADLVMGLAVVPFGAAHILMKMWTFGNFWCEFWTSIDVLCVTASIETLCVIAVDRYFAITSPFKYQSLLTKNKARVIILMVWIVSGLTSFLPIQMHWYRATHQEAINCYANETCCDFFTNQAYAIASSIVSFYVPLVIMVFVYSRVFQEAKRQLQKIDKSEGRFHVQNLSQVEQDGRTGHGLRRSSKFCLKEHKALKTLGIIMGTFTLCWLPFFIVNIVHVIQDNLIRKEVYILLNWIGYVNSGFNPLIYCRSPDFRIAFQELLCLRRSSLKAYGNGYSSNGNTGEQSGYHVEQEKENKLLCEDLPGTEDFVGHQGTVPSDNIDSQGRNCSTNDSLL
Method in brief: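 Assay format: CHO-ADRB2 cells, 18-20hr seeding at 37C/5% CO2, then compound plus 1nM isoproterenol agonist mix for 0.5hr RT. Homogeneous time-resolved fluorescence cAMP detection after 1hr, expressed as 665/615 nm ratio.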

[17] = biological target: D(2) dopamine receptor (Homo sapiens) (UniProt P14416); experiment: Dopamine D2 receptor (DRD2) small molecule agonists, cell-based qHTS assay (AID 1963594); note: nearly all actives have a fitted effect of over 35% in size
Chain of D(2) dopamine receptor (Homo sapiens) (P14416 whole entry, looked up): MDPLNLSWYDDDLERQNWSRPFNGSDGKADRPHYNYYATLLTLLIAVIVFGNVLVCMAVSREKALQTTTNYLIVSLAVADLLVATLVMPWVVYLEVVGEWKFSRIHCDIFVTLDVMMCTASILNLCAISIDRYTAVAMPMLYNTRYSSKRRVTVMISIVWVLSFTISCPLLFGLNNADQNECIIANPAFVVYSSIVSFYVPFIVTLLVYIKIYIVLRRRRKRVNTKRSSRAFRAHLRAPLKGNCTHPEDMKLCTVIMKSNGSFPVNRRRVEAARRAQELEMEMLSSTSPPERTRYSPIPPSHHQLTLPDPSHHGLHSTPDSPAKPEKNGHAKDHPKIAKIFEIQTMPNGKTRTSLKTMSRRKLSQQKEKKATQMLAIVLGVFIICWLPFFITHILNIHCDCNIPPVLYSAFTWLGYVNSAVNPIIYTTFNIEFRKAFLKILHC
Method in brief: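 HEK293 cells stably expressing human DRD2, pre-treated with PDE inhibitor Ro20-1724 (0.1 mM final) and compound 10 min at room temperature, then stimulated with NKH477 (200nM […]) for 30 min. cAMP read by HTRF (665/620 nm).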

[18] = biological target: D(2) dopamine receptor (Homo sapiens) (UniProt P14416); experiment: Dopamine D2 receptor (DRD2) small molecule antagonists, cell-based qHTS assay (AID 1963595; active = well fitted inhibition curve with a large enough effect in the signal ratio in the repeat runs, with a control signal flat; the % refers to the signal ratio; note: potency is the fitted concentration of half-maximal effect)
Method in brief: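 DRD2-HEK293; 0.1 mM Ro20-1724; cpd 10 min RT; NKH477 200 nM + quinpirole 12 nM, 30 min RT; HTRF cAMP (cAMP-d2/anti-cAMP cryptate), 665/620 nm ratio after 1 h.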

[19] = biological target: Muscarinic acetylcholine receptor M1 (Homo sapiens) (UniProt P11229); experiment: Cholinergic receptor muscarinic 1 (CHRM1) small molecule agonists, cell-based qHTS assay (AID 1963589); note: nearly all actives have a fitted effect of over 35% in size
Method in brief: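 Cells were plated and incubated 18 h at 37 C/5% CO2, loaded with calcium dye for 1 h at 37 C, then treated with compounds in DMSO. Fluorescence was recorded kinetically at 1 sec intervals.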

[20] = p53 small molecule agonists, cell-based qHTS assay: qHTS cell viability counter screen (AID 1963581); note: nearly all actives have a fitted effect of over 45% in size
Method in brief: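 Viability was counter-screened in parallel with the p53 agonist reporter by measuring intracellular ATP luminescence in the same HCT-116 p53RE-bla wells after 16 h compound treatment at 37 C.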

SMILES	Potency [1]	Potency [2]	Potency [3]	Potency [4]	Potency [5]	Potency [6]	Potency [7]	Potency [8]	Potency [9]	Potency [10]	Potency [11]	Potency [12]	Potency [13]	Potency [14]	Potency [15]	Potency [16]	Potency [17]	Potency [18]	Potency [19]	Potency [20]
CCCCS(=O)(=O)Cl	inactive	inactive	inactive	inactive	inactive	inactive	inactive	inactive	inactive	inactive	inactive	inactive	inactive	inactive	inactive	inactive	inactive	inactive		
O=C1CN2CCOC2(c2ccccc2Cl)c2cc(Cl)ccc2N1 (centres undefined)	inactive	inactive	inactive	inactive	inactive	inactive	inactive	inactive	inactive	inactive	inactive		inactive	inactive	inactive		inactive	inactive	inactive	
CC(CCc1ccccc1)NC(C)C(O)c1ccc(O)cc1 (centres undefined)	inactive	inactive	inactive	inactive	inactive	inactive	inactive	inactive	inactive		inactive	inactive		inactive		inactive	inactive	16.8 µM (active)	inactive	
Oc1cccc(-c2ccccc2)c1	inactive	inactive	inactive	inactive	inactive	inactive	inactive	inactive		inactive	inactive	inactive	inactive	inactive	inactive	inactive	inactive	inactive	inactive	inactive
CC(Cc1ccc(OCC(=O)O)cc1)NCC(O)c1csc(C(F)(F)F)n1 (centres undefined)	inactive	inactive	inactive	inactive	inactive	inactive	inactive	inactive	inactive		inactive	inactive	inactive	inactive	inactive			inactive	inactive	
Oc1ccc(Cc2ccc(O)cc2)cc1	inactive	inactive	inactive	inactive	inactive	inactive	inactive	inactive	inactive	inactive		inactive	inactive	inactive	inactive	inactive	inactive	inactive	inactive	
COc1ccc(OC)c(C=O)c1	inactive	inactive	inactive	inactive	inactive	inactive	inactive	inactive	inactive		inactive	inactive	inactive	inactive	inactive	inactive	inactive	inactive	inactive	
COc1ccc2c(C(=O)c3ccc(Cl)cc3)c(C)n(CC(=O)O)c2c1	inactive	inactive	inactive	inactive	inactive	inactive	inactive		inactive	inactive		inactive	inactive	inactive	inactive	inactive		inactive	inactive	inactive
CCN1CCCC1CNC(=O)C(O)(c1ccccc1)c1ccccc1 (centres undefined)	inactive	inactive	inactive	inactive	inactive	inactive	inactive		inactive	inactive		2.68 µM (active)	0.0918 µM (active)		inactive	inactive	inactive	inactive		inactive
CC(C)OC(=O)C(O)(c1ccc(Cl)cc1)c1ccc(Cl)cc1	30.6 µM (active)	inactive	inactive	inactive	inactive	inactive	inactive	40.8 µM (active)			inactive	inactive	13.3 µM (active)				inactive		inactive	
CCC(CC)(CNC(=O)CCCO)c1cccc(OC)c1	inactive	inactive	inactive	inactive	inactive	inactive	inactive		inactive	inactive	inactive	inactive		inactive	inactive	inactive	inactive	inactive		
C(COCC1CO1)OCC1CO1 (centres undefined)	inactive	68.6 µM (active)	inactive	inactive	inactive	inactive	inactive	32.4 µM (active)		inactive		inactive	inactive	inactive	inactive	inactive	inactive	inactive	inactive	inactive
CC(=O)C(Cl)C(=O)N(C)C (centres undefined)	inactive	68.6 µM (active)	inactive	inactive	inactive	inactive	inactive		inactive	inactive	inactive	inactive	inactive	inactive	inactive	inactive	inactive		inactive	inactive
CN1CCN(C(=O)O[C@H]2c3nccnc3C(=O)N2c2ccc(Cl)cn2)CC1	inactive	inactive	inactive	inactive	inactive	inactive	inactive		inactive	inactive	inactive	inactive	inactive			inactive	inactive	inactive	inactive	inactive
COc1ccc(-c2ccccc2)cc1NNC(=O)OC(C)C	inactive	inactive	inactive	inactive	inactive	inactive	inactive		inactive	inactive		inactive	inactive		inactive				inactive	
O=C(CBr)Nc1ccc(Cl)cc1C(=O)c1ccccc1F	inactive	inactive	inactive	inactive	inactive	inactive	inactive		inactive			inactive	inactive			inactive	inactive	inactive	inactive	
